Screening results deposited in PubChem by National Center for Advancing Translational Sciences (NCATS).
This is a sample that favours compounds with a hit; in the whole collection about 2.4% have one here.
D2 ag-1 – activates the human D2 dopamine receptor | P14416 | HEK293 T-REx D2 cells, calcium flux agonist mode | activation, % at 2 µM | hit rate 0.53% among 340,000;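 active = activation over 3 SD above normal in the single-dose calcium agonist read, cut at about 30% in these data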; also: 0% is about no effect
Target sequence (P14416 whole entry, looked up): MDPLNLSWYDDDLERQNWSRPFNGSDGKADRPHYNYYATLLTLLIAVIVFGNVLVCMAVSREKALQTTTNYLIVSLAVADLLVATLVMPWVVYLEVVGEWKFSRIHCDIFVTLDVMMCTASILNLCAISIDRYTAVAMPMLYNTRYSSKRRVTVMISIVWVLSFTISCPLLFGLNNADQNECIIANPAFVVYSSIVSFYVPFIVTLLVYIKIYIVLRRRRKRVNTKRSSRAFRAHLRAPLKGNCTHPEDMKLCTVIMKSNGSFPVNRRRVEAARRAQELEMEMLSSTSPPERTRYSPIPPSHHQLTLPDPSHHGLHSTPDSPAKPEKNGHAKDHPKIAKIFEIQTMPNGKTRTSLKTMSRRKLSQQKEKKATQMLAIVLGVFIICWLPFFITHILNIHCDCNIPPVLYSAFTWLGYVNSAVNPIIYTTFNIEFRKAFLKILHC
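Agonism is scored from calcium flux in a force-coupled, inducible HEK293 cell line expressing D2, read kinetically for 180 s after compound addition against dopamine controls.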
D2 antag – antagonizes the human D2 dopamine receptor; hit rate 2% among 340,000; inhibition, % at 10 µM; P14416; HEK293 TREx D2 cells, calcium flux, dopamine EC80; AID 485344; in the data active = inhibition above about 30%; inactive = below that, where a call was filed; also: 0% is about no effect
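Read-out: kinetic calcium fluorescence (1 cycle/s) in inducible HEK293 T-REx D2 cells after an EC80 dopamine addition that followed 180 s compound preincubation. Loss of the dopamine response indicates antagonism.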
D2 PAM-1 – positive allosteric modulators of human D2 dopamine receptor. P14416. DiscoveRx D2 beta-arrestin cells, luminescence, 90 min; 100% = 57 uM dopamine signal. potentiation, % (test concentration not listed). hit rate 0.23% among 360,000. AID 624464; in the data active = potentiation above about 50%; inconclusive = mostly about 30% to 49%
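PathHunter beta-arrestin assay in DiscoveRx D2 cells. Compounds were added with an EC20 of dopamine (50 nM final) for 90 min at 37 deg C. Luminescence was read 1 h after detection reagent, with 57 uM dopamine as the EC100 control.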
D2 PAM-2 – D2 dopamine receptor (human) potentiation; hit rate 0.34% among 340,000; P14416; HEK293 T-REx D2, calcium flux, EC20 dopamine potentiation; potentiation, % at 10 µM;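 active = potentiation over 3 SD above the plate norm, cut at about 30% in these data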; also: 0% is about no effect
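Potentiation of an EC20 dopamine calcium response is measured in a force-coupled, tetracycline-inducible Hek293 Trex D2 line. Compound-only kinetic reads over 180 s flag agonists before dopamine addition.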
D2 ag-2 – human D2 receptor agonism in beta-arrestin assay. P14416. DiscoveRx PathHunter D2 beta-arrestin, luminescence, 90 min; 100% = 57 uM dopamine signal. activation, % (no concentration beside the values). hit rate 0.084% among 360,000. AID 624465; in the data active = activation above about 40%; inconclusive = between about 15% and that limit
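DiscoveRx PathHunter D2 beta-arrestin cells (2,100/well) attached overnight, then compound-stimulated 90 min at 37 C in HBSS/10 mM HEPES/0.1% Tween-20 buffer; beta-galactosidase complementation read by luminescence after 1 h at ambient temperature. Dopamine 57 uM final (EC100) as control.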
Active calls of the source: *.

Results for Cc1ccccc1NC(=O)c1sc2nc(-c3ccncc3)ccc2c1N ?
D2 ag-1: 5; D2 PAM-2: 4

Results for C=CCOc1ccccc1CN1CCC(C(=O)Nc2cccc(-c3ccn[nH]3)c2)CC1 ?
D2 ag-1: 1; D2 antag: 92*; D2 PAM-1: -33; D2 PAM-2: -4; D2 ag-2: 0

Results for O=C(Cn1nnnc1CN1CCOCC1)N1CCC(c2cccc(Cl)c2)C1 (stereo not given) ?
D2 ag-1: 1; D2 antag: -12; D2 PAM-1: -4; D2 PAM-2: -13; D2 ag-2: -1

Results for CCN1CCSc2ccc(C(=O)NCc3cccc(F)c3)cc21 ?
D2 ag-1: 1; D2 antag: 44*; D2 PAM-1: -9; D2 PAM-2: -15; D2 ag-2: -6

How did Cn1nc(-c2ccc(Cl)cc2)c2cc(C(=O)N3CCOCC3)sc21 do in these assays?
D2 ag-1: 0; D2 antag: 31*; D2 PAM-1: -3; D2 PAM-2: 10; D2 ag-2: 1

How did Cc1cc(C(=O)Cn2nc(C(=O)O)c3ccccc3c2=O)c(C)n1-c1ccc(OC(F)F)cc1 do in these assays?
D2 ag-1: -1; D2 antag: -14; D2 PAM-1: 0; D2 PAM-2: 36*; D2 ag-2: -4

Results for CCOc1ccc(OCC)c(NC(=O)c2cc(CN3CCOCC3)on2)c1 ?
D2 ag-1: 0; D2 PAM-2: -9

Results for O=C(CCCn1cnc([N+](=O)[O-])n1)Nc1ccc(F)c(Cl)c1 ?
D2 ag-1: 0; D2 antag: 2; D2 PAM-1: -7; D2 PAM-2: 1; D2 ag-2: -1

What do the screens show for `O=C(NCc1ccccc1Cl)C(=O)NCC(c1ccco1)N1CCOCC1` (stereo not given)?
D2 ag-1: 0; D2 antag: -2; D2 PAM-1: 1; D2 PAM-2: 1; D2 ag-2: 0

How did COc1ccc(F)cc1C(=O)C1CCCN(Cc2cn(C)c3ccccc23)C1 (stereo not given) do in these assays?
D2 ag-1: 0; D2 antag: 78*; D2 PAM-1: -16; D2 PAM-2: -14; D2 ag-2: -2

How did Cc1cc(C)n(-c2ccc(C(=O)N3CC(C)OC(C)C3)cc2)n1 (stereo not given) do in these assays?
D2 ag-1: 0; D2 antag: 34*; D2 PAM-1: -4; D2 PAM-2: 9; D2 ag-2: -4

Results for COCCn1c(=O)[nH]c2cc(C(=O)NCCCN3CCN(c4ccc(F)cc4)CC3)ccc2c1=O ?
D2 ag-1: 35*; D2 antag: 58*; D2 PAM-1: -8; D2 PAM-2: -30; D2 ag-2: 5

What do the screens show for `CC1=C(c2ccc(Cl)cc2)S(=O)(=O)NC1=NCCCN1CCN(c2cc(C)ccc2C)CC1`?
D2 ag-1: -2; D2 PAM-2: -6

What do the screens show for `CC(C)NC(=O)C1(c2ccccc2)CCOCC1`?
D2 ag-1: 1; D2 antag: -26; D2 PAM-1: -16; D2 PAM-2: 35*; D2 ag-2: -3

What do the screens show for `CCN(CC(=O)Nc1ccc(NC(C)=O)cc1)C(=O)c1cccc(N2C(=O)c3ccccc3C2=O)c1`?
D2 PAM-1: -4; D2 ag-2: -3

How did Clc1cccc2c1CCN(Cc1nc(-c3cnccn3)no1)C2 do in these assays?
D2 ag-1: 1; D2 antag: 40*; D2 PAM-1: -2; D2 PAM-2: -11; D2 ag-2: -5

How did COc1cc(NC(=O)CCCOc2cc(=O)n(C)c3ccccc23)cc(OC)c1OC do in these assays?
D2 PAM-2: -3

Results for CC1CCN(S(=O)(=O)c2ccc3c(c2)CCN3C(=O)CCC(=O)O)CC1 ?
D2 ag-1: 0; D2 antag: 10; D2 PAM-1: -8; D2 PAM-2: -5; D2 ag-2: -1

How did COc1ccc(CCN2C(=O)CN=C2Nc2ccc(F)cc2)cc1OC do in these assays?
D2 ag-1: -1; D2 antag: 6; D2 PAM-1: -4; D2 PAM-2: -2; D2 ag-2: -3

Results for Nc1cccc(C(=O)OCC(=O)Nc2cccc3c2C(=O)c2ccccc2C3=O)c1 ?
D2 ag-1: 1; D2 antag: -2; D2 PAM-1: 60*; D2 PAM-2: 0; D2 ag-2: inconclusive

Results for O=C(NCc1ccccc1)c1onc(CSc2ccc(Cl)cc2)c1C(=O)NCC1CC1 ?
D2 ag-1: 0; D2 antag: 12; D2 PAM-1: -1; D2 PAM-2: -9; D2 ag-2: 0

Results for Cc1ccc(C)c(Cn2nc3c4ccccc4n(Cc4ccccc4)cc-3c2=O)c1 ?
D2 ag-1: 0; D2 antag: 30*; D2 PAM-1: -6; D2 PAM-2: 5; D2 ag-2: -4

How did CCOC(=O)N1CCN(Cc2nc3cc([N+](=O)[O-])ccc3n2CC)CC1 do in these assays?
D2 ag-1: -1; D2 antag: 37*; D2 PAM-1: 3; D2 PAM-2: -7; D2 ag-2: 2

What do the screens show for `COc1ccc(-n2nc(C(=O)NCC(=O)N3CCCC(C)C3)c3ccccc3c2=O)cc1Cl` (stereo not given)?
D2 ag-1: 0; D2 antag: -18; D2 PAM-1: 2; D2 PAM-2: 32*; D2 ag-2: 5

What do the screens show for `COc1ccc(-c2c(C)[nH]n3c(=O)c(Cc4ccccc4)c(C)nc23)cc1OC`?
D2 ag-1: -1; D2 antag: 35*; D2 PAM-1: -18; D2 PAM-2: -29; D2 ag-2: 0

How did N#Cc1ccc(CSc2nnc(NC(=O)C3CC(=O)N(c4ccc5c(c4)OCCO5)C3)s2)cc1 (stereo not given) do in these assays?
D2 ag-1: 0; D2 antag: -7; D2 PAM-1: 0; D2 PAM-2: -1; D2 ag-2: -4

What do the screens show for `CC1CCCCN1C(=O)Cn1c(=O)n(-c2ccc(Cl)cc2)c(=O)c2c3c(sc21)CCC3` (stereo not given)?
D2 ag-1: 0; D2 PAM-2: -2

What do the screens show for `O=C(NCC1COc2ccccc2O1)c1ccc(Cl)c(S(=O)(=O)N2CCOCC2)c1` (stereo not given)?
D2 ag-1: 1; D2 antag: 31*; D2 PAM-1: -1; D2 PAM-2: -1; D2 ag-2: -2

Results for COc1ccc(C(C)(C)C)cc1NC(=O)c1c(C)noc1C ?
D2 ag-1: 0; D2 antag: -1; D2 PAM-1: -4; D2 PAM-2: 2; D2 ag-2: 2

Results for CCCCOc1ccc(CNC(=O)CN2C(=O)CCn3nc(-c4cn(C)c5ccccc45)cc32)cc1 ?
D2 ag-1: 0; D2 PAM-2: 1

What do the screens show for `O=C(CCC(=O)N1CCOc2ccc(Cl)cc21)NCc1ccccc1`?
D2 ag-1: 0; D2 antag: 37*; D2 PAM-1: -11; D2 PAM-2: -23; D2 ag-2: 0
